Experimental data: PubChem BioAssay (NCATS)
Results filed as inconclusive are left out. Calls of active or inactive are those of the source. Calls come from the whole dose curve; as a rule, active = well fitted inhibition curve with a large enough effect; inconclusive = small, poorly fitted or top-dose-only effect; inactive = no such curve, though single readings can be large or run the other way.

Experiment: Primary qHTS for small molecule stabilizers of the endoplasmic reticulum resident proteome: Secreted ER Calcium Modulated Protein (SERCaMP) assay (AID 1508630)
Conditions: SH-SY5Y GLuc-SERCaMP (Gaussia luciferase released on ER calcium loss) secretion, thapsigargin, luminescence; series mostly up to 38.4 µM
How it was run: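 GLuc-SERCaMP-expressing SH-SY5Y cells, pretreated 16 h with compound, are challenged with thapsigargin to empty ER calcium stores; after 4 h, coelenterazine is added directly to the medium and luminescence is imaged.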

Potency, inactive:
O=C(Nc1cccc(F)c1)N1CCC2(CC1)CCN(C(=O)c1csnn1)CC2, COC(=O)N1CCC2(CC1)CCN(c1ccccc1)CC2, N#Cc1cccc(NC(=O)N2CCC3(CC2)CCN(C(=O)c2ccco2)CC3)c1, O=C(c1cnccn1)N1CCC[C@@]2(CCN(c3ccncc3)C2)C1, CS(=O)(=O)N1CCC2(CC1)CN(Cc1cc(C(F)(F)F)cc(C(F)(F)F)c1)C2, Cn1cccc1C(=O)N1CCC[C@@]2(CCN(Cc3cc(C(F)(F)F)cc(C(F)(F)F)c3)C2)C1, N#Cc1ccc(CN2CCCC3(CCN(C(=O)c4cccc(F)c4)CC3)C2)cc1, COc1ccc(NC(=O)N2CC3(CCN(C(C)=O)CC3)C2)cc1, N#Cc1cccc(NC(=O)N2CCC3(CC2)CCN(C(=O)c2csnn2)CC3)c1, COc1ccccc1CN1CCC2(CC1)CCN(C(C)=O)CC2, Cc1noc(C)c1C(=O)N1CCC2(CCN(C(=O)Nc3ccccc3)CC2)CC1, O=C(Oc1ccccc1)N1CCC2(CC1)CN(c1ccccc1)C2, COC(=O)N1CCC[C@@]2(CCN(C(c3ccccc3)c3ccccc3)C2)C1, Cn1cccc1C(=O)N1CCC2(CC1)CCN(c1ccccc1)CC2, CC(=O)N1CCC2(CC1)CN(c1ccccn1)C2, CS(=O)(=O)N1CCC2(CC1)CN(c1cccc(-c3ccccc3)c1)C2, CC(C)CN1CC[C@@]2(CCCN(C(=O)c3cnccn3)C2)C1, Cn1cccc1C(=O)N1CCC2(CCCN(c3ccccc3)C2)CC1, O=C(c1csnn1)N1CCC[C@@]2(CCN(Cc3nccs3)C2)C1, O=C(c1ccco1)N1CCC2(CC1)CN(Cc1cc(C(F)(F)F)cc(C(F)(F)F)c1)C2, CC(C)NC(=O)N1CC[C@@]2(CCCN(C(=O)c3cc(C(F)(F)F)cc(C(F)(F)F)c3)C2)C1, COCC(=O)N1CCC[C@@]2(CCN(Cc3ccccc3OC)C2)C1, COc1ccccc1CN1CCCC2(CCN(S(C)(=O)=O)CC2)C1, O=C(c1cc(C(F)(F)F)cc(C(F)(F)F)c1)N1CCC[C@@]2(CCN(Cc3ccncc3)C2)C1, Cc1cccc(CNc2ncnc3ccc(-c4cccc(C#N)c4)cc23)c1, O=C(c1ccncc1)N1CCC2(CC1)CCN(c1cccc(-c3ccccc3)c1)CC2, CS(=O)(=O)N1CCC2(CC1)CN(Cc1nccs1)C2, c1ccc(-c2cccc(N3CC[C@@]4(CCCNC4)C3)c2)cc1, CC(=O)N1CCC2(CC1)CN(c1ccccc1)C2, CC(C)CN1CC[C@@]2(CCCN(S(=O)(=O)c3ccccc3)C2)C1, Cc1noc(C)c1C(=O)N1CCC[C@@]2(CCN(Cc3ccccc3)C2)C1, O=C(c1csnn1)N1CCC2(CC1)CN(c1ccccc1)C2, COCC(=O)N1CCC[C@@]2(CCN(C(=O)Nc3cccc(F)c3)C2)C1, O=C(c1csnn1)N1CCC2(CC1)CN(c1ccccn1)C2, COc1ccc(C(=O)N2CCC3(CCN(C)CC3)CC2)cc1, CS(=O)(=O)N1CCC2(CCCN(C(=O)Nc3cccc(C#N)c3)C2)CC1, Cc1noc(C)c1C(=O)N1CCC2(CCN(Cc3cc(C(F)(F)F)cc(C(F)(F)F)c3)CC2)CC1, CC(C)NC(=O)N1CC2(CCN(C(=O)c3ccco3)CC2)C1, CC(=O)N1CCC2(CC1)CN(C(c1ccccc1)c1ccccc1)C2, COc1ccc(NC(=O)N2CC[C@@]3(CCCN(C(=O)c4csnn4)C3)C2)cc1
